Data reported in PubChem BioAssay AID1063 (University of Pittsburgh Molecular Library Screening Center, 2008).
Hit rate of the full screen: of about 200,000 compounds, about 18,000 (9%) were called active. This excerpt belongs to a sample that is enriched for actives. Unmarked numbers belong to inactive results. No stated cut-off is given here; in the data, active means inhibition above about 50%; inactive means the rest.

assay: Leishmania major promastigote growth inhibition, primary screen (AID 1063); settings: Leishmania major promastigotes, resazurin fluorescence viability; at 10 µM; active compounds read high;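 further: promastigotes grown with compound for 44 hours at 28 °C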

Q: For `CCCN(CC(=O)Nc1ccc(C(N)=O)cc1)CC(=O)Nc1ccccc1C`, which inhibition is on record?
A: 7.98%

Q: Which inhibition does the source give for `CCN(C(=O)COC(=O)/C=C/c1nc2ccccc2s1)C1CCS(=O)(=O)C1` (stereo unspecified) here?
A: -2.12%

Q: Which inhibition does the source give for `CCCCCCC(=O)Nc1nc(C)c(-c2csc(Nc3cc(Cl)ccc3OC)n2)s1` here?
A: 56.5% (active)

Q: With `CCNC(=S)NNC(=O)C1CCN(Cc2ccccc2)CC1` as the molecule, how does the inhibition read?
A: -3.47%

Q: For `CCOc1ccc(/C=C(/NC(=O)c2ccccc2)C(=O)NCCC(=O)O)cc1`, which inhibition is on record?
A: -5.96%

Q: For `CC/C(O)=C1\C(=O)CC(C)(C)CC1=NCCc1nc2ccccc2[nH]1`, which inhibition is on record?
A: 2.52%

Q: For `CCCCc1nc(NCc2ccccc2)c(C#N)c2c1CCCC2`, which inhibition is on record?
A: 40.6%

Q: Which inhibition does the source give for `Cc1ccc(NC(=O)CSc2nc(CSc3ccc(C)cc3)cc(=O)[nH]2)cc1` here?
A: -2.59%

Q: With `Cc1ccccc1NC(=O)CSC1=NCCN1` as the molecule, how does the inhibition read?
A: -2.55%

Q: Which inhibition does the source give for `COC(=O)c1ccc(NC(=O)c2ccco2)cc1` here?
A: -5.73%

Q: With `COc1ccc(NC(C(=O)Nc2cccc(C(C)=O)c2)c2ccccc2)cc1` (stereo unspecified) as the molecule, how does the inhibition read?
A: 94.4% (active)

Q: Which inhibition does the source give for `Cc1ccc(S(=O)(=O)N(NC2=NS(=O)(=O)c3ccccc32)C(=O)c2ccccc2)cc1` here?
A: 53% (active)

Q: With `CCOc1ccc(-n2cnnn2)cc1S(=O)(=O)N1CCC(C)CC1C` (stereo unspecified) as the molecule, how does the inhibition read?
A: -5.29%

Q: Which inhibition does the source give for `Cc1ccc(N(NC(=O)C(C)(C)O)C(=O)c2ccccc2)cc1C` here?
A: -3.54%

Q: For `Cc1cc(F)ccc1S(=O)(=O)Nc1ncnc2scc(-c3ccc(F)cc3)c12`, which inhibition is on record?
A: 64.1% (active)

Q: For `C=CCNc1nc(Nc2ccc(Cl)cc2)nc(OC)n1`, which inhibition is on record?
A: 41.2%

Q: Which inhibition does the source give for `O=c1cnnc(Nc2ccccc2F)[nH]1` here?
A: -2.35%

Q: Which inhibition does the source give for `COCCOC(=O)C1=C(C)NC(=O)NC1c1ccc(Cl)cc1` (stereo unspecified) here?
A: -1.33%

Q: With `COCC(C)n1c(C)cc(C(=O)COc2ccc(C)nc2[N+](=O)[O-])c1C` (stereo unspecified) as the molecule, how does the inhibition read?
A: 3.94%

Q: With `Cn1c(CCC(=O)Nc2ccccc2F)nnc1SCC(=O)Nc1ccccc1Cl` as the molecule, how does the inhibition read?
A: 2.13%

Q: For `Cn1nc(-c2ccc(N3CCOCC3)c(NC(=O)c3ccccc3)c2)c2ccccc2c1=O`, which inhibition is on record?
A: 77% (active)

Q: Which inhibition does the source give for `CN(c1ccccc1)S(=O)(=O)c1cc(C(=O)OCC(=O)N2CCN(C(=O)c3ccco3)CC2)ccc1Cl` here?
A: -3.3%

Q: With `CC(=O)N1CCc2cc(Br)cc(S(=O)(=O)CCC(=O)Nc3c(C)n(C)n(-c4ccccc4)c3=O)c21` as the molecule, how does the inhibition read?
A: -1.11%

Q: Which inhibition does the source give for `CCOCCCNC(=O)C(NC(=O)c1ccccc1O)c1ccccc1` (stereo unspecified) here?
A: -1.57%

Q: Which inhibition does the source give for `Cc1c(C(=O)Nc2cccc(-c3nnc4n3CCCCC4)c2)oc2ccccc12` here?
A: 27.1%

Q: For `Cc1ccc(F)cc1NC(=O)Cc1nn(C)c(=O)c2ccccc12`, which inhibition is on record?
A: -5.08%
